A short description of experiment [1]: NCI Yeast Anticancer Drug Screen. Data for the rad50 strain (AID 155).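 Note: 0% = growth of vehicle-only cultures of the same strain.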 The conditions noted are these: S. cerevisiae rad50 strain growth inhibition; at 50.0 µM; active compounds read high. The method, boiled down:
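Cells are treated with compound, grown, and their growth is then scored against vehicle-only cultures of the same repair-deficient yeast strain.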

A short description of experiment [2]: NCI Yeast Anticancer Drug Screen. Data for the mec2-1 strain (AID 157). The conditions noted are these: S. cerevisiae mec2-1 strain, at 50.0 µM, active compounds read high. The method, boiled down:
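mec2-1 yeast strain, carrying an alteration in DNA damage repair or cell cycle control, was exposed to compounds; growth inhibition was measured relative to vehicle-treated controls.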

The nature of experiment [3]: NCI Yeast Anticancer Drug Screen. Data for the sgs1 mgt1 strain (AID 161).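 Note: 0% = growth of cultures given vehicle only.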 The settings on record: S. cerevisiae sgs1 mgt1 strain, at 50.0 µM, active compounds read high. The method, boiled down: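 Yeast cells carrying a defined DNA-repair defect were exposed to test compounds. Growth inhibition was measured relative to vehicle-treated controls.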
Experiment [4] can be described thus: NCI Yeast Anticancer Drug Screen. Data for the cln2 rad14 strain (AID 165).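 Note: 0% = growth equal to vehicle treated cultures.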 The conditions noted are these: S. cerevisiae cln2 rad14 strain, at 50.0 µM, active compounds read high. The method, boiled down:
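Yeast carrying cln2 and rad14 alterations (cell cycle control and DNA damage repair) were exposed to compounds. Growth inhibition was measured against vehicle-treated controls.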

Experiment [5] can be described thus: NCI Yeast Anticancer Drug Screen. Data for the bub3 strain (AID 167). The settings on record: S. cerevisiae bub3 mutant strain, at 50.0 µM, active compounds read high. The method, boiled down: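 Part of a panel of yeast mutants defective in DNA damage repair or cell cycle regulation. Each strain is grown with compound, and inhibition is calculated relative to solvent-treated cultures.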

Experiment [6] in a line: NCI Yeast Anticancer Drug Screen. Data for the mlh1 rad18 strain (AID 175). The conditions noted are these: S. cerevisiae mlh1 rad18 strain growth inhibition; at 50.0 µM; active compounds read high. The essentials: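 Growth inhibition of the yeast strain was measured after compound exposure and expressed relative to vehicle-treated controls. The strain carries defined defects in DNA damage repair.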

The record followed here is PubChem BioAssay (NCI).

The structures appear in SMILES notation. Compounds without any hit were thinned out: in the full panel of roughly 79,000, 15% have a hit. Unmarked numbers belong to inactive results. Active and inactive are the calls of the source. Cut-off read from the data, not from the text of the source: active = growth inhibition above about 70%; inactive = the rest.

On to `NC1CSc2ccccc2NC1=O` (configuration not stated), for which the growth inhibition in experiment [1] is 20.5%; in experiment [2] it was 31.9%; in experiment [3] it was 7.8%; in experiment [4], 9.8%; in experiment [5] it was 22.8%; in experiment [6] it was 33%.

As to `O=C1Nc2ccccc2C2=C3CCCCC3=NNC12` (configuration not stated), the growth inhibition in experiment [1] is 97.7% (active); in experiment [2], 93.8% (active); in experiment [3], 97.7% (active); in experiment [4], 68.2%; in experiment [5] it was 97.5% (active); in experiment [6] it was 86% (active).

`OCC(O)C1OC2CC1Nc1ccccc1N2` (configuration not stated): the growth inhibition was -30.6% in experiment [1]; -21.3% in experiment [2]; 9.6% in experiment [3]; 17.3% in experiment [4]; -15.1% in experiment [5]; -12.7% in experiment [6].

As for `O=C(O)C1=CC(c2ccccc2O)=NCCN1`, the growth inhibition in experiment [1] is -20.8%; in experiment [2] it was -0.75%; in experiment [3], 0.7%; in experiment [4], -34.6%; in experiment [5], -4.1%; in experiment [6] it was 3.6%.

For the compound `c1ccc(CCC2OCC(c3ccccc3)O2)cc1` (configuration not stated), the growth inhibition in experiment [1] was -21.9%; in experiment [2], 18.6%; in experiment [3] it was -3.2%; in experiment [4], -35.9%; in experiment [5], 58.8%; in experiment [6], -2.05%.

Turning to `Nc1ccc(C(=O)O)c(O)c1.Nc1ccc(C(=O)O)c(O)c1.[Cu]`, the growth inhibition in experiment [1] is -13.4%; in experiment [2], 2.4%; in experiment [3] it was -20.3%; in experiment [4], 3.6%; in experiment [5] it was -1.95%; in experiment [6], -5.05%.

For `COC(=O)C1C(=O)N(C)c2cc(C)c(C)cc2C1(C)C` (configuration not stated), the growth inhibition in experiment [1] was 7.55%; in experiment [2], -9.4%; in experiment [3] it was 1.6%; in experiment [4] it was 5.8%; in experiment [5], 24.9%; in experiment [6] it was -3.9%.

With `CN(C)CCSCC(=O)N1c2ccccc2Sc2ccccc21`, the growth inhibition in experiment [1] was -7.7%; in experiment [2], -8.5%; in experiment [3], -5.8%; in experiment [4] it was -41.2%; in experiment [5] it was 3%; in experiment [6] it was -4.8%.

As for `CC(=O)OC(C(=O)Nc1ccc(Br)cc1)c1ccccc1` (configuration not stated), the growth inhibition in experiment [1] was 4.7%; in experiment [2], -3.95%; in experiment [3], -4.75%; in experiment [4], -35.5%; in experiment [5], 11.6%; in experiment [6] it was -6.65%.

For `O=C(COc1cc(Cl)c(Cl)cc1Cl)Nc1ccc(N=Nc2ccccc2)cc1`, the growth inhibition was 2% in experiment [1]; 3.55% in experiment [2]; -12.6% in experiment [3]; -9.55% in experiment [4]; 2.75% in experiment [5]; -7.95% in experiment [6].

Regarding `CC(=O)N[C@H](CO)[C@H](O)c1ccc([N+](=O)[O-])cc1`, the growth inhibition in experiment [1] is -12.2%; in experiment [2], 10.1%; in experiment [3] it was 9%; in experiment [4], -47.6%; in experiment [5], 16.1%; in experiment [6] it was 19.6%.

Consider `CCCOc1ccc(C(N)=S)c2ccccc12`, for which the growth inhibition in experiment [1] was -0.25%; in experiment [2] it was 1.1%; in experiment [3] it was 8.45%; in experiment [4], -28.2%; in experiment [5], 20.2%; in experiment [6], 12.3%.

Turning to `O=C(CCC(O)(C(=O)c1ccccc1)c1ccccc1)c1ccccc1` (configuration not stated), the growth inhibition in experiment [1] was 9.25%; in experiment [2], 9.5%; in experiment [3] it was -0.1%; in experiment [4] it was 6.35%; in experiment [5], 0.4%; in experiment [6] it was 26.4%.

For `O=C(O)C(CSC(c1ccccc1)(c1ccccc1)c1ccccc1)NSc1ccccc1[N+](=O)[O-]` (configuration not stated), the growth inhibition in experiment [1] was 96.2% (active); in experiment [2], 97.2% (active); in experiment [3] it was 97.7% (active); in experiment [4], 96.5% (active); in experiment [5], 95.6% (active); in experiment [6], 97.8% (active).

Consider `CN(C)c1ccc(S(=O)(=O)c2ccc3nc(N)nc(N)c3c2)cc1`, for which the growth inhibition in experiment [1] is 29.2%; in experiment [2], 16.2%; in experiment [3], 5.45%; in experiment [4], -26.5%; in experiment [5] it was -5.9%; in experiment [6] it was 3.85%.

Turning to `C/C(=N\O)c1sc(-n2nc(-c3ccccc3)cc2-c2ccccc2)nc1C`, the growth inhibition is 13.7% in experiment [1]; 4.2% in experiment [2]; 37.6% in experiment [3]; 25.4% in experiment [4]; 30.6% in experiment [5]; 19.3% in experiment [6].

Take `CCOC(=O)C(CC(CC(C(=O)OCC)C(=O)OCC)=C(C)C)C(=O)OCC`: the growth inhibition in experiment [1] was 36.1%; in experiment [2] it was 0.65%; in experiment [3] it was 15%; in experiment [4], -14.5%; in experiment [5] it was 24.2%; in experiment [6], 15.4%.

In the case of `CCOC1=CC(=O)CCC1`, the growth inhibition was -0.2% in experiment [1]; -23% in experiment [2]; 24.9% in experiment [3]; -36.5% in experiment [4]; -7.1% in experiment [5]; 3% in experiment [6].

Consider `CCOc1c[n+](C)c(/C=C/c2ccccc2)s1`, for which the growth inhibition in experiment [1] is 3.15%; in experiment [2], -11.6%; in experiment [3], -3.25%; in experiment [4] it was -9.3%; in experiment [5], -0.45%; in experiment [6] it was -20.9%.

Take `CCN(CC)C(=O)Cc1c(C(=O)N(CC)CC)c(=O)nc2sccn12`: the growth inhibition in experiment [1] was -27.2%; in experiment [2], -15.8%; in experiment [3], -30.8%; in experiment [4] it was -23.3%; in experiment [5], -25%; in experiment [6], -43.6%.

For the compound `Cc1ccccc1N1CCOS(=O)OC(C)C1` (configuration not stated), the growth inhibition in experiment [1] was -3.6%; in experiment [2], 23.7%; in experiment [3] it was 64.8%; in experiment [4], 39.9%; in experiment [5], 55.3%; in experiment [6], 57.5%.

On to `CCO/C=C1/N=C(c2cc([N+](=O)[O-])cc([N+](=O)[O-])c2C)OC1=O`, for which the growth inhibition was 10.6% in experiment [1]; 6.85% in experiment [2]; -6.45% in experiment [3]; -58.2% in experiment [4]; -35% in experiment [5]; 15.1% in experiment [6].

For `CCC(=O)Nc1nnc(SCCCCCCCCCCSc2nnc(NC(=O)CC)s2)s1`, the growth inhibition is 20.6% in experiment [1]; 4.95% in experiment [2]; 17.7% in experiment [3]; 19.3% in experiment [4]; -2.5% in experiment [5]; 21.5% in experiment [6].

For `CCCCC(=O)N1SC(NC(=O)OC)=Nc2ccccc21`, the growth inhibition in experiment [1] was 61%; in experiment [2], 42.4%; in experiment [3], 61.8%; in experiment [4], 67.2%; in experiment [5] it was 92.4% (active); in experiment [6], 76.2% (active).

Turning to `CCCCC(CCc1ccccc1)C(=O)NCC` (configuration not stated), the growth inhibition is -5.1% in experiment [1]; -11.6% in experiment [2]; -18.4% in experiment [3]; -11% in experiment [4]; -12.3% in experiment [5]; 5.1% in experiment [6].

Take `O=C1CSSCC(=O)Nc2ccccc2N1`: the growth inhibition in experiment [1] was 6.35%; in experiment [2] it was 0.5%; in experiment [3] it was -0.2%; in experiment [4], 16.2%; in experiment [5] it was 19.4%; in experiment [6] it was -4%.

As for `CS(=O)(=O)C(CCC(=O)c1ccc2ccccc2c1)C(=O)c1ccccc1` (configuration not stated), the growth inhibition in experiment [1] is 3.1%; in experiment [2], -12.7%; in experiment [3], 5.3%; in experiment [4] it was 20.4%; in experiment [5], -2.4%; in experiment [6], -7.15%.

On to `CCOC(=O)c1ccc(NC(=O)CCCCl)cc1`, for which the growth inhibition is 6.15% in experiment [1]; -14.2% in experiment [2]; -8.75% in experiment [3]; 8.55% in experiment [4]; 12.7% in experiment [5]; -24.3% in experiment [6].

On to `O=C1c2cccc3cccc(c23)C(=O)N1C(Cc1ccccc1)c1ccccc1` (configuration not stated), for which the growth inhibition in experiment [1] was -15.5%; in experiment [2] it was -49.4%; in experiment [3], -15.1%; in experiment [4], -4.2%; in experiment [5], -37.8%; in experiment [6] it was -31.1%.

As to `COc1ccc(C2=NC(C)(C)CO2)cc1C`, the growth inhibition in experiment [1] was -23.1%; in experiment [2], -4.15%; in experiment [3], 3.6%; in experiment [4], -17.9%; in experiment [5], 21.1%; in experiment [6], 20.5%.

Consider `CCOc1ccccc1NC(=O)/C=C1\NC(=O)CS1`, for which the growth inhibition in experiment [1] was -8.55%; in experiment [2], -14.4%; in experiment [3], 27.2%; in experiment [4] it was 11.3%; in experiment [5], -5.65%; in experiment [6], 40.4%.

Take `CCCC1=NCCO1`: the growth inhibition in experiment [1] was -10.9%; in experiment [2] it was -26.6%; in experiment [3], -6.65%; in experiment [4] it was 0.45%; in experiment [5], -6.95%; in experiment [6], -13.7%.

As to `CC1CN=C(N(C(=O)Nc2ccc(Cl)c(Cl)c2)c2ccccc2)S1` (configuration not stated), the growth inhibition is -47.3% in experiment [1]; 3.6% in experiment [2]; -5.7% in experiment [3]; 23.8% in experiment [4]; -2.55% in experiment [5]; -3.3% in experiment [6].

With `Cc1ccc(O)cc1C=C(Cl)Cl`, the growth inhibition in experiment [1] is 18.6%; in experiment [2] it was 0.25%; in experiment [3] it was 35.6%; in experiment [4], 22.8%; in experiment [5], -0.3%; in experiment [6], 11.4%.

For `CCOC(=O)c1cccc(Cl)c1C(=O)O`, the growth inhibition was -7.75% in experiment [1]; -13.1% in experiment [2]; 0.25% in experiment [3]; -29.5% in experiment [4]; -4.05% in experiment [5]; -7.75% in experiment [6].

As for `CC(C)(O)c1ccccc1[S+]1OC(C)(C)c2ccccc21` (configuration not stated), the growth inhibition in experiment [1] was 27.9%; in experiment [2], 17.6%; in experiment [3], 30.3%; in experiment [4] it was 56.8%; in experiment [5] it was 98.3% (active); in experiment [6], 35.8%.

Turning to `CCOC(=O)/C(C#N)=C(\C)c1ccc(O)c(OC)c1`, the growth inhibition in experiment [1] is 11.4%; in experiment [2], 8.95%; in experiment [3], -3.45%; in experiment [4], 24.1%; in experiment [5] it was -8.1%; in experiment [6] it was 14.8%.
